We go through 45 compounds from PubChem BioAssay AID2685 (National Center for Advancing Translational Sciences (NCATS), 2010).

The structures appear in SMILES notation. Screen size: about 320,000 compounds; about 2,100 (0.66%) were called active. Roughly 53% stayed inconclusive and do not appear here. Calls follow the shape of the dose curve; as a rule, active = well fitted inhibition curve with a large enough effect in the signal ratio, with a control signal flat (not every such curve was filed as active); inconclusive = small, poorly fitted or top-dose-only effect, or effect the other way, or a change in a side signal; inactive = flat fitted curve, though single readings scatter; the % refers to the signal ratio. What follows is part of a selection rich in actives, with near analogues and random picks from the rest.
Potency is read from the fitted curve at half-maximal effect.

The experiment in a line: qHTS Assay for Lipid Storage Modulators in Drosophila S3 Cells.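 As to cell number change: cells counted by Cell Tracker Red CMTPX staining in the red channel.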 As to lipid storage change, negative = inhibition: % is scaled to controls: 0 for no effect and ±100 for the full control effect. The note with it: BODIPY lipid droplet fluorescence, 18-24 h, cells fed with added oleic acid; cell number change: measured here: cell count max response; series mostly up to 46.1 µM; lipid storage change, negative = inhibition: at the top concentration. The gist of the method: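 Drosophila S3 cells got compounds at several concentrations plus oleic acid (400 uM solution). Laser-scanning cytometry with 488 nm excitation read lipid droplets at 500-530 nm and cells at 575-640 nm. Percent activity was relative to 20 uM Triacsin C.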
A general note: Quantitative high-throughput screening tests each substance at several concentrations.
Turning to `CCOC(=O)c1c(O)c(O)c(C(=O)OCC)n1-c1ccccc1`, the “lipid storage change, negative = inhibition” value was -6.73% (inactive) and the cell number change came out at 6.34%.

Take `COc1ccc(N2CCN(C(=O)CCNS(=O)(=O)c3cc(Br)cnc3N)CC2)cc1`: the outcome was inactive.

Turning to `CCCCN(C(=O)C1CC(=O)N(c2ccc(C)cc2)C1)c1c(N)n(CCC)c(=O)[nH]c1=O` (stereo unspecified), the Potency was 20.6 µM (active) and the cell number change is -1.39%.

Regarding `O=C(N/N=C1\CCCCc2ccccc21)c1ccccn1`, the result was inactive and the cell number change was found to be 8.38%.

As for `Cc1ccc(-n2ncc3c2CC(C)(C)CC3NC(=O)CCn2cncn2)cc1` (stereo unspecified), the outcome was inactive and the cell number change worked out at -18.7%.

In the case of `O=C(NC1CCCCC1)c1ccc2c(c1)OCO2`, the “lipid storage change, negative = inhibition” value was 3.69% (inactive) and the cell number change was 1.32%.

Turning to `Cn1c(Cn2c(=O)sc3ccccc32)nnc1SCC(N)=O`, the “lipid storage change, negative = inhibition” value is 2.33% (inactive) and the cell number change was 4.82%.

As to `Cc1ccc(N2C(=O)C3C(C2=O)N2CCCN2C3c2ccccc2)cc1C` (stereo unspecified), the “lipid storage change, negative = inhibition” value was -5.4% (inactive) and the cell number change was determined as 7.85%.

Consider `Cc1cc(C)cc(NC(=O)CSc2nc3ccccc3nc2N2CCCCC2)c1`, for which the “lipid storage change, negative = inhibition” value is 25% (inactive) and the cell number change came to 10.1%.

As to `O=C(NCc1ccc(F)cc1)C1CC(=O)N(CCc2ccccc2)C1` (stereo unspecified), the compound was classed as inactive and the cell number change was 15.8%.

Take `O=C(Cc1cccs1)NCCn1ccc2ccccc21`: the “lipid storage change, negative = inhibition” value is 17.3% (inactive).

Consider `COCC1CCN(Cc2nc(-c3ccc(OC)cc3)no2)CC1`, for which the “lipid storage change, negative = inhibition” value was 8.81% (inactive) and the cell number change was found to be 9.88%.

As to `CCCCCOC(=O)CCN1C(=O)/C(=C2\SC(=S)N(CCC(=O)OCCCCC)C2=O)SC1=S`, the “lipid storage change, negative = inhibition” value was 13.2% (inactive) and the cell number change was -3.31%.

Turning to `Cc1ccc(C)c(NC(=O)CN(C)C(=O)Cc2ccccc2)c1`, the “lipid storage change, negative = inhibition” value was 3.1% (inactive) and the cell number change was found to be 0.0719%.

Regarding `COC(=O)c1ccc(OC(=O)c2ccccn2)cc1`, the result was inactive and the cell number change was found to be 10.3%.

For `O=C1/C(=C\c2cccs2)Sc2ccc3ccccc3c21`, the Potency was 16.4 µM (active) and the cell number change was -14.8%.

For the compound `CCNC(=S)N1CCc2cc(OC)c(OC)cc2C1COc1ccc(OC)cc1` (stereo unspecified), the “lipid storage change, negative = inhibition” value was 6.83% (inactive) and the cell number change is -7.02%.

Regarding `COC(=O)c1oc(-c2ccc(Cl)cc2)nc1C`, the “lipid storage change, negative = inhibition” value is -2.09% (inactive) and the cell number change amounted to -10.5%.

Consider `COc1ccc(Cl)cc1NC(=O)CN(C)CC(=O)Nc1ccccc1-c1ccccc1`, for which the “lipid storage change, negative = inhibition” value is 1.41% (inactive) and the cell number change turned out to be 22.9%.

As for `O=[N+]([O-])c1ccc(Cl)c(/C=N/N2CCN(Cc3ccccc3)CC2)c1`, the “lipid storage change, negative = inhibition” value is 12.3% (inactive) and the cell number change was found to be -3.29%.

Take `Cc1ccc2c(c1)S/C(=C/c1ccc[n+](CCO)c1)N2C`: the “lipid storage change, negative = inhibition” value was -3.25% (inactive) and the cell number change was 5.41%.

For `O=[N+]([O-])c1cc([N+](=O)[O-])c2cc3ccccc3nc2c1`, the Potency is 3.26 µM (active) and the cell number change is -20.7%.

For `CC(=O)OCn1nnc2ccccc2c1=O`, the “lipid storage change, negative = inhibition” value is 3.6% (inactive) and the cell number change was determined as 12.3%.

Consider `O=C(C1CCC1)N1CCN(c2ccc(C(F)(F)F)cc2[N+](=O)[O-])CC1`, for which the Potency is 0.58 µM (active) and the cell number change is 4.32%.

Turning to `CN(CC(O)COc1ccc2ccccc2c1)C1CCCCC1` (stereo unspecified), the outcome was inactive and the cell number change is -0.529%.

With `Cc1ccc(/C=N/N2CCN(Cc3ccc(Cl)cc3)CC2)o1`, the compound was classed as inactive and the cell number change is -6.6%.

With `C=C1CCC[C@]2(C)C[C@H]3OC(=O)C(CN4CCOCC4)[C@H]3C[C@@H]12` (stereo partly specified), the Potency was 8.2 µM (active) and the cell number change is -15.3%.

As to `COc1ccc(/C(C)=N/NC(=O)CNC(=O)c2cccnc2)cc1`, the “lipid storage change, negative = inhibition” value was 7.97% (inactive) and the cell number change is 7.78%.

Turning to `Nc1nc(/C=C/c2cccnc2)nc(-c2ccccc2O)n1`, the “lipid storage change, negative = inhibition” value is -12.8% (inactive) and the cell number change is -9.25%.

As to `O=C(NCCOc1nc(N2CCCCC2)nc(N2CCCCC2)n1)Nc1ccccc1`, the result was inactive and the cell number change is 0.327%.

As to `COc1cccc(CNC(=O)CCCCCn2c(=S)[nH]c3ccc(N4CCOCC4)cc3c2=O)c1`, the “lipid storage change, negative = inhibition” value was -0.41% (inactive) and the cell number change stood at 4.01%.

For `C/C(=N/Nc1ccc([N+](=O)[O-])cc1)c1c[nH]c2ccccc12`, the Potency was 4.11 µM (active) and the cell number change was -24.9%.

Take `O=C(O)/C=C/C(=O)NC1CCC(CC2CCC(NC(=O)/C=C/C(=O)O)CC2)CC1` (stereo unspecified): the outcome was inactive and the cell number change is 16.5%.

`COc1ccc(NC2CC(=O)N(c3cccc(C)c3)C2=O)cc1` (stereo unspecified): the call was inactive and the cell number change was -0.809%.

As to `O=C(C1=C(O)C(=O)N(CC2CCCO2)C1c1cccc(O)c1)c1ccco1` (stereo unspecified), the “lipid storage change, negative = inhibition” value was -14% (inactive) and the cell number change is -19.7%.

Regarding `CCC(=O)c1ccc(OCC(=O)NNC(=O)c2cc(C)oc2C)cc1`, the cell number change is -5.72% and the lipid storage change, negative = inhibition was -5.26% [at 0.0737 µM] (inactive).

On to `CCOC(=O)C1=C(COC(=O)Cc2ccc(Cl)cc2)NC(=O)NC1C` (stereo unspecified), for which the “lipid storage change, negative = inhibition” value is 19.6% (inactive) and the cell number change was 5.22%.

Take `O=C(NCCc1ccccc1)C1CCN(C(=O)Nc2ccccc2)CC1`: the “lipid storage change, negative = inhibition” value is 16.6% (inactive) and the cell number change was -33.1%.

For the compound `CN1CCN(NC(=O)Nc2ccc(Br)cc2)CC1`, the call was inactive.

Regarding `O=Cc1c(Cl)nc2ccccn12`, the result was inactive and the cell number change is -2.46%.

Take `COC(=O)c1ccc(CON2C(=O)c3ccccc3C2=O)cc1`: the “lipid storage change, negative = inhibition” value is -5.5% (inactive) and the cell number change was -3.96%.

Turning to `O=C(Cn1c(CSc2ccccc2)nc2ccccc21)Nc1ccccc1`, the “lipid storage change, negative = inhibition” value is 2.53% (inactive).

On to `O=C(O)C1CC=CCC1C(=O)Nc1ccc(S(=O)(=O)N2CCCc3ccccc32)cc1` (stereo unspecified), for which the Potency was 23.1 µM (active) and the cell number change was found to be 4.45%.

Consider `O=C(COc1ccc(Cl)cc1Cl)N/N=C/C1CC=CCC1` (stereo unspecified), for which the Potency is 1.84 µM (active) and the cell number change is -11.9%.

For `Cc1cc(C(=O)NCCCN2CCN(c3cc(Cl)ccc3C)CC2)n(-c2ccccc2)n1`, the cell number change was 12.1% and the lipid storage change, negative = inhibition is -3.15% [at 9.22 µM] (inactive).
